Tests used:
Assay in all cases: DAPPL (digital affinity profiling via proximity ligation, sequencing); 10 mM Tris-HCl pH 7.5, 50 mM NaCl, 1 mM DTT, 4% glycerol, room temperature, 30 min; GST-TFs on glutathione beads, 16-mer random dsDNA library, 0.1% formaldehyde crosslink after washing; high values mean tight binding
Settings in all cases: protein: recombinant; tags: N-terminal GST; dsDNA, one strand shown
ERF = target: T1, ERF (Homo sapiens, UniProt P50548 1-548)
T1 sequence: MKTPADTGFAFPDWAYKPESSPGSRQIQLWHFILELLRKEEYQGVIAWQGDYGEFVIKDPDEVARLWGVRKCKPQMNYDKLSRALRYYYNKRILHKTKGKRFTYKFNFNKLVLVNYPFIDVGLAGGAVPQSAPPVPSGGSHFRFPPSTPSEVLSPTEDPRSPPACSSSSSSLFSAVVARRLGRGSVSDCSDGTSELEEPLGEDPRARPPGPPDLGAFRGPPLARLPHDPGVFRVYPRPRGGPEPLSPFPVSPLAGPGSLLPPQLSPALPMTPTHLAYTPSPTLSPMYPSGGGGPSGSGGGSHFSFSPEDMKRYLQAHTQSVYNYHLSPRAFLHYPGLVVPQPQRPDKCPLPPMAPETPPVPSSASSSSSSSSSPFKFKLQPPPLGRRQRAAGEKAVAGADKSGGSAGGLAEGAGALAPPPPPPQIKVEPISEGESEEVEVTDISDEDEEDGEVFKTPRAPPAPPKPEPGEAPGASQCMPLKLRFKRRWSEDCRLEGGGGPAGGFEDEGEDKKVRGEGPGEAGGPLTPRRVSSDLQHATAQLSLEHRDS
Summary of the method: (§1)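 After expression in yeast as GST fusions, human transcription factors were bound to glutathione beads, DNA-barcoded and mixed with a tag-only sample. The pools were incubated with 200 nmole of a 16-mer random double-stranded DNA library in Tris/NaCl/DTT/glycerol buffer (30 min, room temperature), washed and crosslinked with 0.1% formaldehyde. Proximity ligation with BsaI/T4 ligase ran for 1 h at 37 °C, before PCR amplification and sequencing on an Illumina NextSeq500. Binding signal is a hexamer's read frequency for a factor divided by its frequency for the tag-only sample.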

ETV3L = target: T2, ETV3L (Homo sapiens, UniProt Q6ZN32 1-361)
T2 sequence: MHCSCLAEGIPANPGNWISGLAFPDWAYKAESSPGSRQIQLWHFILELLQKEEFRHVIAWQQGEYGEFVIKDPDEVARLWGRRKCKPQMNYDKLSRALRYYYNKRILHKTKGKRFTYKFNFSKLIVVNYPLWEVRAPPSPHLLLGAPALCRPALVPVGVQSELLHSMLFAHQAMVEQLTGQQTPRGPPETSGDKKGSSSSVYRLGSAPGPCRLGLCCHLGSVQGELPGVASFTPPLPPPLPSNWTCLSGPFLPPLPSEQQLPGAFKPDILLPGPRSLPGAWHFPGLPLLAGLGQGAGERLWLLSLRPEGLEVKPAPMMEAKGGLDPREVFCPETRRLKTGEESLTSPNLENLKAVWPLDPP
Summary of the method: as §1

ETS2 = target: T3, ETS2 (Homo sapiens, UniProt P15036 1-469)
T3 sequence: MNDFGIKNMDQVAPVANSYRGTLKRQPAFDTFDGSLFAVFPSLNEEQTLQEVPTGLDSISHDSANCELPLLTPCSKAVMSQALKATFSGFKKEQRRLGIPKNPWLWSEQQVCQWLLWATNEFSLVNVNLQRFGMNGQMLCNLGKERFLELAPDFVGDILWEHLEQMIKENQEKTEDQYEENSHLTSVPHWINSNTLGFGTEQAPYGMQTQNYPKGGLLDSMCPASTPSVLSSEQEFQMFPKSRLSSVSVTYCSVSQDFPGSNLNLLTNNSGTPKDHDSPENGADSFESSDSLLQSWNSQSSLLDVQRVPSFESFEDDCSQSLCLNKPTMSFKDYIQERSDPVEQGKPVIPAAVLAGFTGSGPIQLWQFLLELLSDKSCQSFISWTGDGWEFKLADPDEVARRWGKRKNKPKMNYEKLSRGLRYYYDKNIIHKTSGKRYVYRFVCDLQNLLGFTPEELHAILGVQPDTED
Summary of the method: as §1

SPDEF = target: T4, SPDEF (Homo sapiens, UniProt O95238 1-335)
T4 sequence: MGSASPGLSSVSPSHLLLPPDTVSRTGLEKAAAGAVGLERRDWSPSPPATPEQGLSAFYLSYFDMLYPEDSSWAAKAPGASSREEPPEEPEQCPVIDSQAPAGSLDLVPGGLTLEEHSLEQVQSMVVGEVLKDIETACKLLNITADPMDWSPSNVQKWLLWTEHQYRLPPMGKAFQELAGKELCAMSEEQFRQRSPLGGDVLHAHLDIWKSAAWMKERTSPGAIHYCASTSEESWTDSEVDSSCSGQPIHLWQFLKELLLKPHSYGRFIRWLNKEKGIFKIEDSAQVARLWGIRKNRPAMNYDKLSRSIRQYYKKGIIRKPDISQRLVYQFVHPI
Summary of the method: as §1

ETV7 = target: T5, ETV7 (Homo sapiens, UniProt Q9Y603 1-341)
T5 sequence: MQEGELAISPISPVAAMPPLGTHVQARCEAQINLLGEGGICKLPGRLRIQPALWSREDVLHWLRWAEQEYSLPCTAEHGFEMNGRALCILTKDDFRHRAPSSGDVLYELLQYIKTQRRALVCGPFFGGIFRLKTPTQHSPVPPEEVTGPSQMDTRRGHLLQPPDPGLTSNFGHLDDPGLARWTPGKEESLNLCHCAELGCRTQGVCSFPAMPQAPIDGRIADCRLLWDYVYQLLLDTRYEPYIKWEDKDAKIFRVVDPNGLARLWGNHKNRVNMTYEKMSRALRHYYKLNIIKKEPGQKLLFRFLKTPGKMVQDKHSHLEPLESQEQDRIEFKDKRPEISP
Summary of the method: as §1

ELF5 = target: T6, ELF5 (Homo sapiens, UniProt Q9UKW6-2 1-255)
T6 sequence: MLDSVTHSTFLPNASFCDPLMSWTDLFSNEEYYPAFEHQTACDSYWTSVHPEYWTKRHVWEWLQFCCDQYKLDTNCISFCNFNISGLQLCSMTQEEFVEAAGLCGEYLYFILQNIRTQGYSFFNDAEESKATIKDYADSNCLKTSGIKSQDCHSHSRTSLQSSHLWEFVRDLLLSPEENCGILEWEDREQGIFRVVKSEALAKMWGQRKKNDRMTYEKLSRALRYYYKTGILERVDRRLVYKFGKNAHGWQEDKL
Summary of the method: as §1

ETV3 = target: T7, ETV3 (Homo sapiens, UniProt P41162-2 1-143)
T7 sequence: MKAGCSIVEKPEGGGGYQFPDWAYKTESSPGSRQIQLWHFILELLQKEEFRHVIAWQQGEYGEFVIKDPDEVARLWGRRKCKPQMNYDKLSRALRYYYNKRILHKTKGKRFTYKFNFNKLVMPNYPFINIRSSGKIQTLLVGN
Summary of the method: as §1

ETV6 = ETV6 (Homo sapiens, UniProt P41212 1-452)
Chain of ETV6 (P41212 whole entry): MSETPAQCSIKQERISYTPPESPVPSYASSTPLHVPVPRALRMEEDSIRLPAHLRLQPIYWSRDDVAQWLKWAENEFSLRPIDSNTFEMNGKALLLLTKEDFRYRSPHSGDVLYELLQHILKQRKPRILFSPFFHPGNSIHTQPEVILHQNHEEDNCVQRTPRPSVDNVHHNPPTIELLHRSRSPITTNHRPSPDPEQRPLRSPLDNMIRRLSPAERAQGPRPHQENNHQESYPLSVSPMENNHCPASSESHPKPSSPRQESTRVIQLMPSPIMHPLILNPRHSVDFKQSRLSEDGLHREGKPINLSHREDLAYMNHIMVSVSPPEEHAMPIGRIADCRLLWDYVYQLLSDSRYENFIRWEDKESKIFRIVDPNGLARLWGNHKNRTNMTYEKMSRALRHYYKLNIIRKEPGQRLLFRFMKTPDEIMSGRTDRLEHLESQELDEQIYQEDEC
Summary of the method: as §1

Sequence	binding signal (ERF)	binding signal (ETV3L)	binding signal (ETS2)	binding signal (SPDEF)	binding signal (ETV7)	binding signal (ELF5)	binding signal (ETV3)	binding signal (ETV6)
CTTTCC	1.82 fold enrichment (6-mer frequency, TF over GST control)	1.76 fold enrichment (6-mer frequency, TF over GST control)	2.1 fold enrichment (6-mer frequency, TF over GST control)	1.96 fold enrichment (6-mer frequency, TF over GST control)	1.64 fold enrichment (6-mer frequency, TF over GST control)	2.39 fold enrichment (6-mer frequency, TF over GST control)	2.12 fold enrichment (6-mer frequency, TF over GST control)	2.07 fold enrichment (6-mer frequency, TF over GST control)
AATCTT	1.26 fold enrichment (6-mer frequency, TF over GST control)	1.38 fold enrichment (6-mer frequency, TF over GST control)	1.41 fold enrichment (6-mer frequency, TF over GST control)	1.27 fold enrichment (6-mer frequency, TF over GST control)	1.31 fold enrichment (6-mer frequency, TF over GST control)	1.43 fold enrichment (6-mer frequency, TF over GST control)	1.31 fold enrichment (6-mer frequency, TF over GST control)	1.31 fold enrichment (6-mer frequency, TF over GST control)
GAACCT	1.04 fold enrichment (6-mer frequency, TF over GST control)	1.18 fold enrichment (6-mer frequency, TF over GST control)	1.14 fold enrichment (6-mer frequency, TF over GST control)	1.08 fold enrichment (6-mer frequency, TF over GST control)	1.19 fold enrichment (6-mer frequency, TF over GST control)	1.03 fold enrichment (6-mer frequency, TF over GST control)	1.1 fold enrichment (6-mer frequency, TF over GST control)	1.03 fold enrichment (6-mer frequency, TF over GST control)
CTCTCG	1.36 fold enrichment (6-mer frequency, TF over GST control)	1.42 fold enrichment (6-mer frequency, TF over GST control)	1.4 fold enrichment (6-mer frequency, TF over GST control)	1.16 fold enrichment (6-mer frequency, TF over GST control)	1.25 fold enrichment (6-mer frequency, TF over GST control)	1.34 fold enrichment (6-mer frequency, TF over GST control)	1.35 fold enrichment (6-mer frequency, TF over GST control)	1.31 fold enrichment (6-mer frequency, TF over GST control)
TTCCTG	1.87 fold enrichment (6-mer frequency, TF over GST control)	2.35 fold enrichment (6-mer frequency, TF over GST control)	2.4 fold enrichment (6-mer frequency, TF over GST control)	2.25 fold enrichment (6-mer frequency, TF over GST control)	2.03 fold enrichment (6-mer frequency, TF over GST control)	3.79 fold enrichment (6-mer frequency, TF over GST control)	2.66 fold enrichment (6-mer frequency, TF over GST control)	2.57 fold enrichment (6-mer frequency, TF over GST control)
ACGATT	1.4 fold enrichment (6-mer frequency, TF over GST control)	1.28 fold enrichment (6-mer frequency, TF over GST control)	1.26 fold enrichment (6-mer frequency, TF over GST control)	1.27 fold enrichment (6-mer frequency, TF over GST control)	1.28 fold enrichment (6-mer frequency, TF over GST control)	1.24 fold enrichment (6-mer frequency, TF over GST control)	1.32 fold enrichment (6-mer frequency, TF over GST control)	1.31 fold enrichment (6-mer frequency, TF over GST control)
TCCTAA	1.55 fold enrichment (6-mer frequency, TF over GST control)	1.36 fold enrichment (6-mer frequency, TF over GST control)	1.49 fold enrichment (6-mer frequency, TF over GST control)	1.6 fold enrichment (6-mer frequency, TF over GST control)	1.48 fold enrichment (6-mer frequency, TF over GST control)	1.5 fold enrichment (6-mer frequency, TF over GST control)	1.45 fold enrichment (6-mer frequency, TF over GST control)	1.55 fold enrichment (6-mer frequency, TF over GST control)
GCTCAA	1.08 fold enrichment (6-mer frequency, TF over GST control)	1.13 fold enrichment (6-mer frequency, TF over GST control)	1.11 fold enrichment (6-mer frequency, TF over GST control)	1.04 fold enrichment (6-mer frequency, TF over GST control)	1.16 fold enrichment (6-mer frequency, TF over GST control)	1 fold enrichment (6-mer frequency, TF over GST control)	1.04 fold enrichment (6-mer frequency, TF over GST control)	1.1 fold enrichment (6-mer frequency, TF over GST control)
TAACAC	1.22 fold enrichment (6-mer frequency, TF over GST control)	1.24 fold enrichment (6-mer frequency, TF over GST control)	1.29 fold enrichment (6-mer frequency, TF over GST control)	1.28 fold enrichment (6-mer frequency, TF over GST control)	1.21 fold enrichment (6-mer frequency, TF over GST control)	1.2 fold enrichment (6-mer frequency, TF over GST control)	1.22 fold enrichment (6-mer frequency, TF over GST control)	1.19 fold enrichment (6-mer frequency, TF over GST control)
TCACAC	1.26 fold enrichment (6-mer frequency, TF over GST control)	1.32 fold enrichment (6-mer frequency, TF over GST control)	1.33 fold enrichment (6-mer frequency, TF over GST control)	1.16 fold enrichment (6-mer frequency, TF over GST control)	1.27 fold enrichment (6-mer frequency, TF over GST control)	1.26 fold enrichment (6-mer frequency, TF over GST control)	1.27 fold enrichment (6-mer frequency, TF over GST control)	1.33 fold enrichment (6-mer frequency, TF over GST control)
CACGAT	1.29 fold enrichment (6-mer frequency, TF over GST control)	1.23 fold enrichment (6-mer frequency, TF over GST control)	1.24 fold enrichment (6-mer frequency, TF over GST control)	1.26 fold enrichment (6-mer frequency, TF over GST control)	1.32 fold enrichment (6-mer frequency, TF over GST control)	1.17 fold enrichment (6-mer frequency, TF over GST control)	1.29 fold enrichment (6-mer frequency, TF over GST control)	1.27 fold enrichment (6-mer frequency, TF over GST control)
ATGGTT	1.27 fold enrichment (6-mer frequency, TF over GST control)	1.36 fold enrichment (6-mer frequency, TF over GST control)	1.36 fold enrichment (6-mer frequency, TF over GST control)	1.18 fold enrichment (6-mer frequency, TF over GST control)	1.27 fold enrichment (6-mer frequency, TF over GST control)	1.27 fold enrichment (6-mer frequency, TF over GST control)	1.34 fold enrichment (6-mer frequency, TF over GST control)	1.3 fold enrichment (6-mer frequency, TF over GST control)
ACCGAC	1.29 fold enrichment (6-mer frequency, TF over GST control)	1.44 fold enrichment (6-mer frequency, TF over GST control)	1.38 fold enrichment (6-mer frequency, TF over GST control)	1.37 fold enrichment (6-mer frequency, TF over GST control)	1.25 fold enrichment (6-mer frequency, TF over GST control)	1.25 fold enrichment (6-mer frequency, TF over GST control)	1.27 fold enrichment (6-mer frequency, TF over GST control)	1.41 fold enrichment (6-mer frequency, TF over GST control)
TTGCAT	1.37 fold enrichment (6-mer frequency, TF over GST control)	1.56 fold enrichment (6-mer frequency, TF over GST control)	1.42 fold enrichment (6-mer frequency, TF over GST control)	1.51 fold enrichment (6-mer frequency, TF over GST control)	1.35 fold enrichment (6-mer frequency, TF over GST control)	1.4 fold enrichment (6-mer frequency, TF over GST control)	1.49 fold enrichment (6-mer frequency, TF over GST control)	1.38 fold enrichment (6-mer frequency, TF over GST control)
AATTTC	1.7 fold enrichment (6-mer frequency, TF over GST control)	1.73 fold enrichment (6-mer frequency, TF over GST control)	1.83 fold enrichment (6-mer frequency, TF over GST control)	1.59 fold enrichment (6-mer frequency, TF over GST control)	1.74 fold enrichment (6-mer frequency, TF over GST control)	2.31 fold enrichment (6-mer frequency, TF over GST control)	1.78 fold enrichment (6-mer frequency, TF over GST control)	1.94 fold enrichment (6-mer frequency, TF over GST control)

Source: article PMC7862700, “An all-to-all approach to the identification of sequence-specific readers for epigenetic DNA modifications on cytosine”
